Screening data as filed in PubChem.
The entries come from a sample that favours hits as a whole.
C diff HTS – inhibitors of Clostridium difficile growth. growth activity, negative = inhibition, % at 16 µg/mL (by protocol). AID 1259249. Clostridium difficile clinical isolate growth, OD600, 24 h; active compounds read low. hit rate 0.25% among 86,000;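 active means mean growth activity at or below -80% and every replicate also at or below -80%; inconclusive means mean at or below -80% but some replicate above -80%; inactive means mean growth activity above -80%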
T cruzi growth-1 – T. cruzi proliferation inhibition | T. cruzi beta-gal in NIH3T3, GalScreen luminescence, 90 h | inhibition, % at 8.34 µM | hit rate 5.9% among 77,000;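 active means mean inhibition above about 93%, with at least 55% of replicates each passing it, limit read from the data, passing the limit was not always enough; inconclusive means only one of those two conditions holds; inactive means neither condition holds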
T cruzi growth-2 – Trypanosoma cruzi proliferation inhibition. shares compounds with T cruzi growth-1. T. cruzi beta-gal in NIH3T3, GalScreen luminescence, 90 h. inhibition, % at 8.35 µM. hit rate 72% among 5,600;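 active means mean replicate inhibition above about 95% and at least 55% of replicates individually reaching it, limit read from the data; inconclusive means only one of the two criteria is met; inactive means neither criterion is met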
T cruzi growth-3 – Trypanosoma cruzi proliferation inhibition. shares compounds with T cruzi growth-1. T. cruzi beta-gal in NIH3T3, GalScreen luminescence, 90 h. inhibition, % at 2.09 µM. hit rate 21% among 5,600. AID 651740;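 active means mean inhibition above about 95%, with at least 55% of replicates also reaching it, limit read from the data; inconclusive means meets just one of the two conditions; inactive means meets neither condition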
3T3 cytotox – cytotoxicity in mouse NIH/3T3 fibroblasts; shares compounds with T cruzi growth-1; NIH/3T3 viability, CellTiter-Glo ATP luminescence, 90 h; cytotoxicity (signal decrease), % at 8.35 µM; hit rate 14% among 5,600; AID 651742;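 active means mean signal decrease across replicates above about 35% based on untreated-well scatter, with enough replicates individually passing, limit read from the data; inconclusive means no rule stated though some were filed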
NIH3T3 tox 2 – kills mouse NIH/3T3 fibroblasts. hit rate 56% among 5,600. inhibition, % at 24.9 µM. NIH/3T3 viability, CellTiter-Glo ATP luminescence, 90 h. shares compounds with T cruzi growth-1;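 active means mean loss of cell viability signal at or above a set limit, and enough replicates individually reaching it; inconclusive means meets only the mean limit or only the replicate share; inactive means meets neither condition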
A number is an active result; - = inactive; ? = inconclusive; . = no result given; ! = not active in a repeat.

SMILES	C diff HTS	T cruzi growth-1	T cruzi growth-2	T cruzi growth-3	3T3 cytotox	NIH3T3 tox 2
C[C@@H]1CN([C@@H](C)CO)S(=O)(=O)c2ccc(C3=CCCCC3)cc2O[C@@H]1CN(C)CC1CC1	.	-	.	.	.	.
COCC(=O)N1CCCCN2[C@H](CO)[C@H](c3ccc(-c4ccc(C)cc4)cc3)[C@@H]2C1	-	-	.	.	.	.
C[C@H]1CCCCO[C@@H](CN(C)Cc2ccc(C(=O)O)cc2)[C@@H](C)CN([C@@H](C)CO)C(=O)c2cc(NC(=O)C3CCCCC3)ccc2O1	-	-	.	.	.	.
COc1ccc(S(=O)(=O)Nc2ccc3c(c2)C(=O)N([C@@H](C)CO)C[C@H](C)[C@@H](CN(C)C(=O)Nc2ccc(C(F)(F)F)cc2)OCCCC[C@@H](C)O3)cc1	-	-	.	.	.	.
Cc1ccc(-c2ccc3c(c2)O[C@H](CN(C)C(=O)Nc2ccc(F)cc2)[C@H](C)CN([C@@H](C)CO)S3(=O)=O)cc1	-	119	97	-	-	-
CO[C@H](CN(C)S(=O)(=O)c1ccc(F)cc1)[C@H](C)CN(Cc1ccccc1Cl)[C@H](C)CO	.	-	.	.	.	.
CCCC(=O)Nc1ccc2c(c1)C(=O)N(C)[C@H]1CC[C@H](CC(=O)NCCOC)O[C@H]1CO2	-	-	.	.	.	.
C[C@@H]1CN([C@@H](C)CO)S(=O)(=O)c2ccc(-c3ccc(C#N)cc3)cc2O[C@H]1CN(C)Cc1cccc(F)c1	-	.	.	.	.	.
O=C(NCC1CC1)[C@H]1[C@H](CO)[C@H]2Cn3c(ccc(C4=CCCCC4)c3=O)[C@H]2N1Cc1ccccc1F	-	98.9	-	-	-	66.0
N#C[C@H]1[C@H](c2ccc(C#Cc3ccccc3F)cc2)[C@H](CO)N1C(=O)C1CCC1	-	-	.	.	.	.
C[C@@H]1CCCCO[C@@H](CN(C)C(=O)Nc2ccccc2)[C@H](C)CN([C@H](C)CO)C(=O)c2cc(NS(=O)(=O)c3ccc(Cl)cc3)ccc2O1	-	-	.	.	.	.
O=C(c1cccc(F)c1)N1CCCCN2[C@H](C1)[C@H](c1ccc(/C=C/c3ccccc3)cc1)[C@@H]2CO	-	110.2	?	-	-	103.4
Cc1ccccc1-c1ccc([C@@H]2[C@@H](CO)N3CCCCN(C(=O)Nc4ccccc4)C[C@@H]23)cc1	-	-	.	.	.	.
C[C@H](CO)N1C[C@H](C)[C@@H](CN(C)Cc2ccccc2)Oc2cc(C#CC(C)(C)O)ccc2S1(=O)=O	-	-	.	.	.	.
Cc1ccc(S(=O)(=O)Nc2ccc3c(c2)C(=O)N([C@@H](C)CO)C[C@@H](C)[C@H](CN(C)Cc2ccccc2)OCCCC[C@@H](C)O3)cc1	-	-	.	.	.	.
C[C@H](CO)N1C[C@H](C)[C@@H](CN(C)S(C)(=O)=O)Oc2c(NC(=O)C3CCOCC3)cccc2C1=O	-	-	.	.	.	.
C[C@@H]1CN([C@H](C)CO)C(=O)c2cc(C#CCc3ccccc3)cnc2O[C@@H]1CN(C)Cc1cccc(F)c1	.	-	.	.	.	.
COc1ccc(S(=O)(=O)N(C)C[C@@H]2Oc3cc(-c4ccccc4OC)ccc3S(=O)(=O)N([C@@H](C)CO)C[C@@H]2C)cc1	-	126	114	100	45	-
COc1cccc(CN2C[C@@H]3N[C@H](C2)C3c2ccc(-c3ccc(C#N)cc3)cc2)c1 (stereo not given in full)	-	.	.	.	.	.
C[C@@H]1CN([C@@H](C)CO)C(=O)Cc2cc(NS(=O)(=O)c3cn(C)cn3)ccc2O[C@@H]1CN(C)Cc1ccc(C(F)(F)F)cc1	-	-	.	.	.	.
C/C=C/c1ccc2c(c1)O[C@H](CN(C)C(=O)c1ccccc1)[C@@H](C)CN([C@@H](C)CO)S2(=O)=O	-	.	.	.	.	.
COc1ccc(C#Cc2ccc3c(c2)[C@@H]2[C@@H](CCN2C(=O)c2ccncc2)[C@@H](CO)N3)cc1	-	122	105	-	-	-
C[C@H]1CN([C@@H](C)CO)C(=O)c2cc(NC(=O)CCN3CCOCC3)ccc2O[C@H]1CN(C)S(=O)(=O)c1ccc(Cl)cc1	-	-	.	.	.	.
COc1ccc(NC(=O)Nc2ccc3c(c2)CC(=O)N([C@@H](C)CO)C[C@@H](C)[C@H](CN(C)CC2CCCCC2)O3)cc1	-	119.7	98.7	-	-	104.2
COc1ccc(NC(=O)Nc2ccc3c(c2)C(=O)N([C@@H](C)CO)C[C@H](C)[C@H](CN(C)C(=O)Nc2ccc4c(c2)OCO4)OCCCC[C@H](C)O3)cc1	-	?	108	-	-	-
SMILES	C diff HTS	T cruzi growth-1	T cruzi growth-2	T cruzi growth-3	3T3 cytotox	NIH3T3 tox 2
CNC[C@H]1Oc2ccc(NS(=O)(=O)c3ccc(Cl)cc3)cc2C(=O)N([C@H](C)CO)C[C@H]1C	-	.	.	.	.	.
COc1ccc(-c2ccc3c(c2)O[C@H](CN(C)Cc2cccnc2)[C@@H](C)CN([C@H](C)CO)S3(=O)=O)cc1	-	.	.	.	.	.
C[C@@H]1CN([C@@H](C)CO)C(=O)Cc2cc(NC(=O)c3ccncc3)ccc2O[C@H]1CN(C)S(C)(=O)=O	-	-	.	.	.	.
C[C@H](CO)N1C[C@H](C)[C@H](CN(C)C(=O)c2ccncc2)Oc2cc(/C=C/c3ccccc3)ccc2S1(=O)=O	-	103.1	96.8	-	-	59.5
Cc1ccc(-c2ccc3c(c2)O[C@H](CN(C)Cc2cncnc2)[C@@H](C)CN([C@H](C)CO)S3(=O)=O)cc1	-	102.3	101.8	-	41.5	65.3
COc1ccc(CN(C)C[C@H]2OCCCC[C@@H](C)Oc3ccc(NC(=O)Nc4ccc(OC)cc4)cc3C(=O)N([C@H](C)CO)C[C@@H]2C)cc1	.	-	.	.	.	.
COc1ccccc1C#Cc1ccc([C@@H]2[C@@H](C#N)N(C(=O)C3CCCCC3)[C@@H]2CO)cc1	-	.	.	.	.	.
C[C@H]1CN([C@@H](C)CO)C(=O)Cc2cc(NC(=O)CCN3CCOCC3)ccc2O[C@@H]1CN(C)S(=O)(=O)c1ccc(Cl)cc1	-	-	.	.	.	.
C[C@H]1CN([C@@H](C)CO)C(=O)c2cccc(NC(=O)C3CCOCC3)c2O[C@H]1CN(C)C(=O)Nc1ccc(C(F)(F)F)cc1	-	-	.	.	.	.
C[C@H]1CN([C@@H](C)CO)S(=O)(=O)c2ccc(-c3ccccc3)cc2O[C@@H]1CN(C)Cc1cccc(F)c1	-	119.5	-	108.1	?	103.2
COc1ccc(NC(=O)N[C@@H]2CC[C@H](CCn3cc(-c4ccccc4)nn3)O[C@@H]2CO)cc1	-	-	.	.	.	.
C[C@H]1CN([C@@H](C)CO)S(=O)(=O)c2ccc(Br)cc2O[C@@H]1CN(C)Cc1ccccc1	-	96.6!	100.2	-	?	106.9
CN(C)C(=O)c1ccc(-c2ccc([C@H]3[C@@H](C#N)N(C(=O)C4CCCCC4)[C@H]3CO)cc2)cc1	-	?	-	-	-	27
C/C=C/c1ccc([C@@H]2[C@H](CO)N(C(C)=O)[C@H]2CNC(=O)CC2CC2)cc1	-	-	.	.	.	.
Cc1noc(C)c1NC(=O)Nc1ccc2c(c1)C(=O)N([C@@H](C)CO)C[C@H](C)[C@@H](CN(C)Cc1ccncc1)O2	-	.	.	.	.	.
C[C@@H]1CN([C@H](C)CO)C(=O)CCCn2nncc2CO[C@@H]1CN(C)C(=O)Nc1ccccc1F	-	-	.	.	.	.
O=S(=O)(c1ccccc1)N1C[C@H]2[C@@H](c3ccccc31)[C@H](CO)N2Cc1ccc2c(c1)OCO2	-	?	-	-	-	-
C[C@@H]1CN([C@@H](C)CO)C(=O)c2c(c3ccccc3n2C)-c2ccccc2CO[C@H]1CN(C)S(=O)(=O)c1ccsc1	-	?	108.2	-	-	46.6
